Measured values reported in PubChem BioAssay (EPA / NIEHS).
Inconclusive results are not listed. The source made the active and inactive calls. The calls were made as follows, unless noted: active = hit-call score of the fitted dose curve at least 0.9, where 1 is the maximum; inactive = score below 0.9.

Assays:
[1] = read-out: solute carrier (SLC22A1), SLC22A1 (gene 6580); assay: LTEA_HepaRG_SLC22A1: Life Technologies and Expression Analysis (LTEA) Assay for solute carrier (SLC22A1) using HepaRG (AID 2283524); conditions: mRNA level, 48 h; actives raise or lower the signal
Summary of the method: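 Differentiated human HepaRG cells in serum-free induction medium, exposed 48 h in duplicate to 8-point half-log series from 100 µM top in 0.5% DMSO. SLC22A1 mRNA by TaqMan qRT-PCR normalized to ACTB, GAPDH, POLR2A; bidirectional fit versus DMSO.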

[2] = read-out: Pyruvate Dehydrogenase Kinase 4 (PDK4), PDK4 (gene 5166); assay: LTEA_HepaRG_PDK4: Life Technologies and Expression Analysis (LTEA) Assay for Pyruvate Dehydrogenase Kinase 4 (PDK4) using HepaRG (AID 2283525); conditions: mRNA level, 48 h; actives raise or lower the signal
Summary of the method: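 HepaRG cells plated 48 h, then switched to serum-free induction medium and exposed in duplicate for 48 h to 8 half-log concentrations from 100 uM in 0.5% DMSO. PDK4 mRNA measured by qRT-PCR, normalized to ACTB, GAPDH and POLR2A; bidirectional fit versus DMSO.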

[3] = read-out: NAD(P)H dehydrogenase [quinone] 1 (NQO1), NQO1 (gene 1728); assay: LTEA_HepaRG_NQO1: Life Technologies and Expression Analysis (LTEA) Assay for NAD(P)H dehydrogenase [quinone] 1 (NQO1) using HepaRG (AID 2283526); conditions: mRNA level, 48 h; actives raise or lower the signal
Summary of the method: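 Human HepaRG hepatic cells received chemicals for 48 h in serum-free induction medium with 0.5% DMSO, up to 100 uM. Expression was assessed by TaqMan qRT-PCR against housekeeping controls and fitted bidirectionally against DMSO.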

[4] = read-out: Nuclear factor erythroid 2-related factor 2 (Homo sapiens) (UniProt Q16236); assay: LTEA_HepaRG_NFE2L2: Life Technologies and Expression Analysis (LTEA) Assay for Nuclear factor erythroid 2-related factor 2 (NFE2L2) Transcription Factor using HepaRG (AID 2283527); conditions: mRNA level, 48 h; actives raise or lower the signal;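 also: TaqMan qRT-PCR transcript level normalised to ACTB GAPDH and POLR2A housekeeping genes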
Summary of the method: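 Differentiated human HepaRG cells, serum-free induction medium, exposed 48 h in duplicate to eight half-log concentrations up to 100 uM in 0.5% DMSO. NFE2L2 mRNA by Fluidigm TaqMan qRT-PCR, normalised to ACTB, GAPDH, POLR2A; bidirectional change versus DMSO.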

[5] = read-out: succinate dehydrogenase complex iron sulfur subunit B (SDHB), SDHB (gene 6390); assay: LTEA_HepaRG_SDHB: Life Technologies and Expression Analysis (LTEA) Assay for succinate dehydrogenase complex iron sulfur subunit B (SDHB) using HepaRG (AID 2283528); conditions: mRNA level, 48 h; actives raise or lower the signal
Summary of the method: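 HepaRG, 48 h exposure, 8-pt half-log series from 100 uM in 0.5% DMSO, duplicates. Readout: SDHB mRNA by Fluidigm qRT-PCR vs housekeeping genes; bidirectional fit relative to DMSO.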

[6] = read-out: Signal transducer and activator of transcription 3 (Homo sapiens) (UniProt P40763); assay: LTEA_HepaRG_STAT3: Life Technologies and Expression Analysis (LTEA) Assay for Signal transducer and activator of transcription (STAT3) using HepaRG (AID 2283529); conditions: mRNA level, 48 h; actives raise or lower the signal
Summary of the method: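 Differentiated HepaRG cells, serum-free induction medium, dosed 48 h in duplicate, 8 half-log concentrations from 100 uM in 0.5% DMSO. STAT3 mRNA by qRT-PCR, normalised to ACTB, GAPDH, POLR2A; bidirectional fit versus DMSO.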

[7] = read-out: sulfotransferase 2A1 (SULT2A1), SULT2A1 (gene 6822); assay: LTEA_HepaRG_SULT2A1: Life Technologies and Expression Analysis (LTEA) Assay for sulfotransferase 2A1 (SULT2A1) using HepaRG (AID 2283531); conditions: mRNA level, 48 h; actives raise or lower the signal
Summary of the method: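 Transcript levels of SULT2A1, quantified by qRT-PCR and normalized to three housekeeping genes, serve as the readout. Human HepaRG cultures receive test chemicals for 48 h at up to 100 uM in half-log steps, with 0.5% DMSO vehicle.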

[8] = read-out: Transforming Growth Factor (TGFA), TGFA (gene 7039); assay: LTEA_HepaRG_TGFA: Life Technologies and Expression Analysis (LTEA) Assay for Transforming Growth Factor (TGFA) using HepaRG (AID 2283532); conditions: mRNA level, 48 h; actives raise or lower the signal
Summary of the method: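 Differentiated HepaRG cells exposed 48 hours in serum-free induction medium, 0.5% DMSO vehicle, 8-point half-log series from 100 uM, in duplicate. TGFA mRNA by TaqMan qRT-PCR, normalised to ACTB, GAPDH, POLR2A; bidirectional fit versus DMSO.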

[9] = read-out: Transforming Growth Factor (TGFB1), TGFB1 (gene 7040); assay: LTEA_HepaRG_TGFB1: Life Technologies and Expression Analysis (LTEA) Assay for Transforming Growth Factor (TGFB1) Transporter using HepaRG (AID 2283533); conditions: mRNA level, 48 h; actives raise or lower the signal
Summary of the method: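 HepaRG, 48 h post-plating, switched to serum-free induction medium; chemicals 100 uM top, half-log, 8 pts, 0.5% DMSO, dup; 48 h exposure; RNA → Fluidigm TaqMan qRT-PCR; norm ACTB/GAPDH/POLR2A; bidirectional fit vs DMSO.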

TIMP1, TIMP1 (gene 7076) = assay: LTEA_HepaRG_TIMP1: Life Technologies and Expression Analysis (LTEA) Assay for TIMP1 using HepaRG (AID 2283534); conditions: mRNA level, 48 h; actives raise or lower the signal;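 also: TaqMan qRT-PCR signal normalized to ACTB GAPDH and POLR2A housekeeping genes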
Summary of the method: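 Readout is TIMP1 mRNA level measured by qRT-PCR and normalized to three housekeeping genes. Human HepaRG cells were treated for 48 h in duplicate at eight concentrations up to 100 uM (0.5% DMSO); gain or loss fitted against DMSO.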

[10] = read-out: Tumor necrosis factor receptor 1 (TNFRSF1A), TNFRSF1A (gene 7132); assay: LTEA_HepaRG_TNFRSF1A: Life Technologies and Expression Analysis (LTEA) Assay for Tumor necrosis factor receptor 1 (TNFRSF1A) using HepaRG (AID 2283535); conditions: mRNA level, 48 h; actives raise or lower the signal
Summary of the method: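 Read-out is TNFRSF1A transcript level by TaqMan qRT-PCR, normalized to three housekeeping genes, scored as gain or loss of signal versus 0.5% DMSO. Human HepaRG cells received test chemicals for 48 h at up to 100 uM (half-log series).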

[11] = read-out: UDP glucuronosyltransferase (UGT1A1), UGT1A1 (gene 54658); assay: LTEA_HepaRG_UGT1A1: Life Technologies and Expression Analysis (LTEA) Assay for UDP glucuronosyltransferase (UGT1A1) using HepaRG (AID 2283538); conditions: mRNA level, 48 h; actives raise or lower the signal
Summary of the method: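 Human liver HepaRG cultures receive test chemical for 48 h, up to 100 uM in 0.5% DMSO, with phenobarbital induction controls. UGT1A1 mRNA is measured by qRT-PCR and normalized to ACTB, GAPDH and POLR2A.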

[12] = read-out: UDP glucuronosyltransferase (UGT1A6), UGT1A6 (gene 54578); assay: LTEA_HepaRG_UGT1A6: Life Technologies and Expression Analysis (LTEA) Assay for UDP glucuronosyltransferase (UGT1A6) using HepaRG (AID 2283539); conditions: mRNA level, 48 h; actives raise or lower the signal
Summary of the method: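 HepaRG, 48 h post-plating switch to serum-free induction medium; chemical 48 h, 100 uM top, half-log x8, duplicate, 0.5% DMSO. Phenobarbital 1mM induction control. UGT1A6 mRNA by TaqMan qRT-PCR; gain/loss fit vs DMSO.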

[13] = read-out: X-box binding protein 1 (XBP1), XBP1 (gene 7494); assay: LTEA_HepaRG_XBP1: Life Technologies and Expression Analysis (LTEA) Assay for X-box binding protein 1 (XBP1) using HepaRG (AID 2283540); conditions: mRNA level, 48 h; actives raise or lower the signal
Summary of the method: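 Transcript levels of XBP1, measured by qRT-PCR and normalised to three housekeeping genes, were fitted bidirectionally relative to 0.5% DMSO controls. Human HepaRG cells received eight-point half-log dilutions from 100 uM for 48 h.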

[14] = LTEA_HepaRG_LDH_cytotoxicity: Cytotoxicity Assessment in the Life Technologies and Expression Analysis (LTEA) Assay (AID 2283563; active = hit-call score of the fitted dose curve at least 0.9, where 1 is the maximum)
Summary of the method: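 Cells were thawed and plated for 48 h. Medium was then replaced with serum-free induction medium. Chemicals (8 half-log points, maximum 100 uM, 0.5% DMSO) were added in duplicate for 48 h, after which spent medium was assayed for LDH.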

[15] = ATG_XTT_Cytotoxicity: Cytotoxicity Assessment in the Attagene TRANS-FACTORIAL HepG2 Assay (AID 2283584; active = hit-call score of the fitted dose curve at least 0.9, where 1 is the maximum)
Summary of the method: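 Cells: human HepG2, transiently transfected with MRTU reporter constructs. Exposure 24 h. Readout: XTT, cell number. Baseline/neg ctrl DMSO; loss-of-signal scored.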

[16] = read-out: solute carrier (SLCO1B1), SLCO1B1 (gene 10599); assay: LTEA_HepaRG_SLCO1B1: Life Technologies and Expression Analysis (LTEA) Assay for solute carrier (SLCO1B1) using HepaRG (AID 2283530); conditions: mRNA level, 48 h; actives raise or lower the signal
Summary of the method: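 HepaRG, serum-free induction medium, 48 h dosing, 8-pt half-log from 100 uM, 0.5% DMSO vehicle, duplicates. Readout: SLCO1B1 mRNA, qRT-PCR, ACTB/GAPDH/POLR2A normalization; up or down fit vs DMSO.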

[17] = read-out: Thyroid Hormone Responsive (THRSP), THRSP (gene 7069); assay: LTEA_HepaRG_THRSP: Life Technologies and Expression Analysis (LTEA) Assay for Thyroid Hormone Responsive (THRSP) using HepaRG (AID 2283536); conditions: mRNA level, 48 h; actives raise or lower the signal
Summary of the method: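 Differentiated HepaRG cells treated 48 h in serum-free induction medium with 8 half-log concentrations up to 100 uM (0.5% DMSO), duplicates. THRSP mRNA by TaqMan qRT-PCR normalised to ACTB, GAPDH, POLR2A; bidirectional fit versus DMSO.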

[18] = read-out: Cellular tumor antigen p53 (Homo sapiens) (UniProt P04637); assay: LTEA_HepaRG_TP53: Life Technologies and Expression Analysis (LTEA) Assay for Tumor Protein P53 (TP53) using HepaRG (AID 2283537); conditions: mRNA level, 48 h; actives raise or lower the signal
Summary of the method: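 HepaRG, 48 h exposure, top 100 uM, half-log 8-point, 0.5% DMSO vehicle, duplicates. Read: TP53 mRNA by TaqMan qRT-PCR, normalised to ACTB/GAPDH/POLR2A; bidirectional fit vs DMSO.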

Measured: AC50

Signal transducer and activator of transcription 3 (Homo sapiens), sequence (P40763 whole entry, looked up): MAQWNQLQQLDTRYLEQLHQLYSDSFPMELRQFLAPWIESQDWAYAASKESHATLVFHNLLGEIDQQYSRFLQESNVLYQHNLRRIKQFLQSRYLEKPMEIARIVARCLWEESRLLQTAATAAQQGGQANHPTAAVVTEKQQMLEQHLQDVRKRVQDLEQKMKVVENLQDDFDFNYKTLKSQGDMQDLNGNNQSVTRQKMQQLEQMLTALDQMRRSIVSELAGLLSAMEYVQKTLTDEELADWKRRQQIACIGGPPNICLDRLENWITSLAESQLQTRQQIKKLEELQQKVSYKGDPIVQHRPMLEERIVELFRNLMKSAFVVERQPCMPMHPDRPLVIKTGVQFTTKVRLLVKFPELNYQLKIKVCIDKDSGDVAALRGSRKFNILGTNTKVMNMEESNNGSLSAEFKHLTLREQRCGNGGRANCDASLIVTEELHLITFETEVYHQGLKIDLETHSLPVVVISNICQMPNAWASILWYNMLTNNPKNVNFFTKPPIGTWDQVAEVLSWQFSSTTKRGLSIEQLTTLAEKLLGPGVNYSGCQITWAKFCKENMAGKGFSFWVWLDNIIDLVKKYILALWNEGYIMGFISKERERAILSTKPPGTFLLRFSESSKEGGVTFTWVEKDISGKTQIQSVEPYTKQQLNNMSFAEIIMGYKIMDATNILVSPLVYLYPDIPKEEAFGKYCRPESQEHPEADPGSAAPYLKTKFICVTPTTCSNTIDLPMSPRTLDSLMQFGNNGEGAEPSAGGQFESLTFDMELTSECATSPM
Nuclear factor erythroid 2-related factor 2 (Homo sapiens), sequence (Q16236 whole entry, looked up): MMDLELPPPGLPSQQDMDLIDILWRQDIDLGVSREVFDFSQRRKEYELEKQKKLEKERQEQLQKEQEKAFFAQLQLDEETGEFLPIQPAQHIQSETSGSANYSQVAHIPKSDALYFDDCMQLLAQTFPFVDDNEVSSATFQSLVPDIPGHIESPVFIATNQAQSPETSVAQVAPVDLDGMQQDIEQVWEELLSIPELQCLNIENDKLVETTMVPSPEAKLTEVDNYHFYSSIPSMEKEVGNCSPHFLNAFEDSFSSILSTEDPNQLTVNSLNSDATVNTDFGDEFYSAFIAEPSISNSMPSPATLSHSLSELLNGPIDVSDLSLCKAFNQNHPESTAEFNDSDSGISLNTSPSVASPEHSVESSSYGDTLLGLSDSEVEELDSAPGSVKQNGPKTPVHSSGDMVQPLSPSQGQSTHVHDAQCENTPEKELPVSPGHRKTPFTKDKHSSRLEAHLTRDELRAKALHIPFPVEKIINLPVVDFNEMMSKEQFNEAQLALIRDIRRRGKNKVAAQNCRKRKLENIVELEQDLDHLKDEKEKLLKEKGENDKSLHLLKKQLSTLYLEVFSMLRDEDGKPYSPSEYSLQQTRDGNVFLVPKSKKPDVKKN
Cellular tumor antigen p53 (Homo sapiens), sequence (P04637 whole entry, looked up): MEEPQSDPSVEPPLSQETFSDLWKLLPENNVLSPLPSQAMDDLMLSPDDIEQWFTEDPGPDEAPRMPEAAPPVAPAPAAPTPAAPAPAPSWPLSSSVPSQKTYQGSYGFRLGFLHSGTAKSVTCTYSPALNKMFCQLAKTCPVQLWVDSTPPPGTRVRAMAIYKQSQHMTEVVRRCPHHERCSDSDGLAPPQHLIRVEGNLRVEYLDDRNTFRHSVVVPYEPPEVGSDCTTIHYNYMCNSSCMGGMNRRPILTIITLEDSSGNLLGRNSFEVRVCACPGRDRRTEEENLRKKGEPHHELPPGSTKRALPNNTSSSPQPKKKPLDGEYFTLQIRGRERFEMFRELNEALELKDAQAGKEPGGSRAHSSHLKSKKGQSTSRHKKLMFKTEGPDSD

CCCCCCCCCCCCCCCCO
active: [2] 66.3 µM | [7] 50 µM
not listed: [16] | [17] | [18]
inactive: all other assays above

CC(=O)[C@@]1(O)CC[C@H]2[C@@H]3CCC4=CC(=O)CC[C@]4(C)[C@H]3CC[C@@]21C
active: [17] 50 µM
not listed: [5] | [18]
inactive: all other assays above

C#CC(O)C(CC)CCCC (centres undefined)
not listed: [14] | [15] | [16] | [17] | [18]
inactive: all other assays above

O=C(O)c1[nH]n(-c2ccc(S(=O)(=O)O)cc2)c(=O)c1N=Nc1ccc(S(=O)(=O)O)cc1
not listed: [14] | [15] | [16] | [17]
inactive: all other assays above

NC=O
not listed: [5] | [14] | [18]
inactive: all other assays above

O=C(Oc1ccccc1)c1cccc(C(=O)Oc2ccccc2)c1
not listed: [5] | [14] | [17] | [18]
inactive: all other assays above

CCCCCCCCCC[N+](C)(C)[O-]
not listed: [14] | [16] | [17]
inactive: all other assays above

C/C=C/c1ccc(OC)cc1
not listed: [5] | [14] | [17] | [18]
inactive: all other assays above
